Sampled rows, rich in hits. Any-hit rate of the full collection: about 9%.
ALDH1A1 block – inhibitors of human aldehyde dehydrogenase 1A1; P00352; Purified ALDH1A1, NADH fluorescence, propionaldehyde substrate; Potency, µM (highest dose often 75.3 µM), for inactives: at the highest dose activity, negative = inhibition, most hits filed as inhibitors; 220,000 tested, 7.3% active; AID 1030;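 further: potency means the concentration at half of the fitted maximal effect; plate controls were no enzyme wells and a reference inhibitor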
IMPase inh – cell-permeable inhibitors of inositol monophosphatase (IMPase). CHO-M1 cells, IP1 accumulation, HTRF TR-FRET ratio. inhibition (IP1 accumulation), % at 46.1 µM. 120,000 tested, under 10 active. AID 901; active means well fitted curve in the direction sought with a large enough effect in the signal ratio, not every such curve was filed as active; inconclusive means small, poorly fitted or top-dose-only effect, or a change in a side signal; inactive means no such curve, though single readings can be large or run the other way; the % refers to the signal ratio;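 further: cells stimulated with carbachol in lithium chloride buffer; plate controls were DMSO basal wells for no effect and reference inhibitor wells for full effect; higher means more IMPase inhibition seen as more IP1 and lower FRET ratio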
Target sequence (P97697 whole entry, looked up): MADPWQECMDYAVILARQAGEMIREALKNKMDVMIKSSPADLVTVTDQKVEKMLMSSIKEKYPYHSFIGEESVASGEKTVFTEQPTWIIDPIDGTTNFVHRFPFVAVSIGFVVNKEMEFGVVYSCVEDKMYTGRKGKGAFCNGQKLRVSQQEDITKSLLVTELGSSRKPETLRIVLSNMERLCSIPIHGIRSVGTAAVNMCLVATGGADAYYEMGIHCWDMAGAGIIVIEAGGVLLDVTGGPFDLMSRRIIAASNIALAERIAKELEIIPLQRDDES
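The IP-One HTRF competitive assay in carbachol-stimulated CHO-M1 cells quantifies cellular IP1. Compounds spanned up to 46 uM final, and activity is expressed as AC50 from concentration-response fits of the ratio and donor data.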
HPGD block – blocks human HPGD enzyme activity. 150,000 tested, 4.3% active. Potency, µM, for inactives: at the top dose activity change, negative = inhibition, most hits filed as inhibitors. P15428. purified HPGD, NADH fluorescence kinetic, PGE2 substrate; further: potency means the concentration at half of the fitted maximal effect
Target sequence (P15428 whole entry, looked up): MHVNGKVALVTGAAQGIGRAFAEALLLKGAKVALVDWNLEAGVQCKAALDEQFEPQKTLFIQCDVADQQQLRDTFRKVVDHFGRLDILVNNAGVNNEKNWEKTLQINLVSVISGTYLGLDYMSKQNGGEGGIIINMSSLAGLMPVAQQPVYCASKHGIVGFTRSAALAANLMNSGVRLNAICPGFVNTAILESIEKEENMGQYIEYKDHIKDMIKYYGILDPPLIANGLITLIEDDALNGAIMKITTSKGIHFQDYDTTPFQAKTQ
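20 nM HPGD preincubated 15 min at room temperature with compound in 50 mM Tris-HCl pH 8, 0.01% Tween 20. Started with 1 mM NAD+ and 30 uM prostaglandin E2; NADH fluorescence (360/450 nm) read 5 times over 30-s intervals, last minus first.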
Starred values were filed as active, the others as inactive; [ ] = another dose, or the depositor's remark. Unless noted, the call rests on the fitted dose curve; in most records, active means well fitted inhibition curve with a large enough effect (not every such curve was filed as active); inconclusive means small, poorly fitted or top-dose-only effect, or another doubt; inactive means no such curve, though single readings can be large or run the other way. Unless noted, on the % scale 0 is the no-effect control and ±100 the full control effect.

How did COc1ccc(Oc2ncc3nc(-c4ccc(OC)cc4)c(=O)n(Cc4cccs4)c3n2)cc1 do in these assays?
ALDH1A1 block: inconclusive; HPGD block: -5%

Results for C=CCn1c(SCC(=O)Nc2c(C)n(C)n(-c3ccccc3)c2=O)nc2sc(C)c(-c3ccccc3)c2c1=O ?
ALDH1A1 block: -3%; IMPase inh: 4; HPGD block: -13%

What do the screens show for `Cc1ccc(C(=O)NC(=S)Nc2ccc(Oc3ccc(Cl)cc3)cc2)cc1`?
ALDH1A1 block: 18µM*; IMPase inh: 17; HPGD block: -10%

How did COc1ccc2o/c(=N\O)c(C(=O)Nc3ccccc3OC)cc2c1 do in these assays?
ALDH1A1 block: inconclusive; IMPase inh: -1; HPGD block: 13µM*

What do the screens show for `O=C(NCc1ccccc1)c1csc2c1CCCC2`?
ALDH1A1 block: -4%

What do the screens show for `CC1CCN(S(=O)(=O)c2cn(CC(=O)N3CC(C)CC(C)C3)c(=O)c3ccccc23)CC1` (stereo unspecified)?
ALDH1A1 block: inconclusive; HPGD block: -14%

How did CCOC(=O)c1c(C)[nH]c(C2=NNC(=Nc3ccccc3OC)SC2)c1C do in these assays?
ALDH1A1 block: 2%; IMPase inh: -2; HPGD block: -15%

What do the screens show for `CNCC[C@H](Oc1ccccc1OC)c1ccccc1`?
ALDH1A1 block: 1%; IMPase inh: 12; HPGD block: 6%

What do the screens show for `COCCn1c(=O)cnc2cnc(OCc3ccccc3)nc21`?
ALDH1A1 block: -3%; HPGD block: -10%

What do the screens show for `CN(C)CCNC(=O)/C=N/O`?
ALDH1A1 block: -2%; IMPase inh: 4; HPGD block: 5%

Results for COCC(=O)N1CCC2(CC1)CCN(C(=O)NC(C)C)CC2 ?
ALDH1A1 block: inconclusive; HPGD block: -5%

What do the screens show for `COC(=O)c1ccc(CNC(=O)COC(=O)C2CC3C=CC2C3)cc1` (stereo unspecified)?
ALDH1A1 block: -8%

How did Brc1ccc2ncnc(Nc3ccc(N4CCOCC4)cc3)c2c1 do in these assays?
ALDH1A1 block: -9%; IMPase inh: 15; HPGD block: -7%

What do the screens show for `O=C(O)c1ccccc1NS(=O)(=O)c1ccc(Cl)c(Cl)c1`?
ALDH1A1 block: 3%; HPGD block: -2%

Results for CCc1ccc(C(=O)CC2(O)C(=O)N(CCc3ccccc3)c3ccc(Cl)cc32)cc1 (stereo unspecified) ?
IMPase inh: -17

What do the screens show for `CN(C)c1ccc(C=C2C(=O)OC(C)(C(C)(C)C)OC2=O)cc1` (stereo unspecified)?
ALDH1A1 block: 0.4µM*; IMPase inh: 6; HPGD block: 10µM*

How did O=C(C1CCOCC1)N1CCC(CO)(CCc2ccccc2)CC1 do in these assays?
ALDH1A1 block: 2%

How did CC(C)CCNC(=O)C12CN(Cc3ccccc3)CC1C(c1ccc([N+](=O)[O-])cc1)=NO2 (stereo unspecified) do in these assays?
ALDH1A1 block: 2.8µM*; IMPase inh: 5; HPGD block: -22%

Results for CCOC(=O)N1CCN(C(=O)CN(c2cccc(C)c2)S(=O)(=O)c2ccccc2)CC1 ?
ALDH1A1 block: -5%; IMPase inh: -2; HPGD block: 1%

What do the screens show for `COc1ccccc1-c1cc(C(=O)NCc2cccs2)no1`?
ALDH1A1 block: inconclusive; IMPase inh: 7; HPGD block: 14µM*

Results for Cc1ccc(C(C)C)c(OCc2nn(CC(=O)c3ccc(Cl)cc3)c3[n+]2CCCCC3)c1 ?
ALDH1A1 block: -8%

What do the screens show for `COc1ccc(CNC(=O)CN2CCN(S(=O)(=O)c3cccs3)CC2)cc1OC`?
ALDH1A1 block: 11µM*

Results for CCOCC(=O)Nc1nc2ccccc2s1 ?
ALDH1A1 block: 22µM*; IMPase inh: 4; HPGD block: -3%

Results for O=C1C=C(c2ccccc2)CC(/C=C/c2ccccc2)C1 (stereo unspecified) ?
ALDH1A1 block: inconclusive; HPGD block: -7%

Results for CCSc1nc(N2CCOCC2)c2c(c1C#N)CCCC2 ?
ALDH1A1 block: 22µM*; IMPase inh: 1

Results for Cc1cc(Cl)cc(Cl)c1OCC(=O)NCc1ccco1 ?
ALDH1A1 block: inconclusive; IMPase inh: 1; HPGD block: 25µM*

What do the screens show for `CN(C)Cc1cc(C(C)(C)C)c(O)c(C(C)(C)C)c1`?
ALDH1A1 block: inconclusive; IMPase inh: 2; HPGD block: -2%

How did CCOC(=O)c1c(N)sc(C(=O)Nc2ccccc2F)c1C do in these assays?
ALDH1A1 block: -3%

What do the screens show for `CN1CCN(C(=O)C2=C[C@@H](c3ccc(Br)cc3)C[C@@H](OCc3ccc(CO)cc3)O2)CC1`?
ALDH1A1 block: -3%

How did Cn1cnnc1SCC(=O)NCCC(c1ccccc1)c1ccccc1 do in these assays?
ALDH1A1 block: -2%; IMPase inh: -5; HPGD block: -2%

What do the screens show for `COc1ccc(C(=O)c2ccc(OC)c(N)c2)cc1N`?
ALDH1A1 block: 20µM*; IMPase inh: -2; HPGD block: -32%

How did O=C(NC(=S)Nc1ccc(N2CCOCC2)c(Cl)c1)c1sc2ccccc2c1Cl do in these assays?
ALDH1A1 block: 3.5µM*; IMPase inh: 5; HPGD block: -22%

How did c1ccc2[nH]c(CN3CCCCCC3)nc2c1 do in these assays?
ALDH1A1 block: -4%; IMPase inh: 6; HPGD block: -17%

What do the screens show for `Cc1cc(C)nc(SCc2nnc(SCC(=O)Nc3ccc(Cl)c(C(F)(F)F)c3)o2)n1`?
ALDH1A1 block: -4%; IMPase inh: 12; HPGD block: -5%

Results for COc1ccc(C(=O)Nc2cc(OC)ccc2OC)cc1 ?
ALDH1A1 block: 1%; IMPase inh: 6; HPGD block: -12%

Results for Cc1ccc(N2C(=O)C3C4C=CC(CNC(=S)Nc5ccc(Cl)cc5)(O4)C3C2=O)cc1 (stereo unspecified) ?
ALDH1A1 block: 0.32µM*; HPGD block: inconclusive

What do the screens show for `CCn1c(SCC(=O)NCc2ccco2)nc2cccnc21`?
ALDH1A1 block: -14%; IMPase inh: -5; HPGD block: inconclusive

What do the screens show for `Cc1[nH]n(-c2ccccc2)c(=S)c1C=Nc1ccc([N+](=O)[O-])cc1`?
ALDH1A1 block: 5.6µM*; HPGD block: 3.5µM*

How did C/C(=N/Nc1ccc(F)cc1)c1ccc(Cl)s1 do in these assays?
ALDH1A1 block: inconclusive; IMPase inh: 3; HPGD block: -18%

How did O=C(NC(c1ccccc1)c1ccccc1)N1CCOCC1 do in these assays?
ALDH1A1 block: -4%

Results for CCc1nnc2c(Nc3cccc(F)c3)nc3ccc(C(=O)c4ccccc4)cc3n12 ?
IMPase inh: 0

How did CCCC[C@@H]1C[C@H]1C(NC(=O)c1ccc(C(F)(F)F)cc1)c1ccc(C(=O)OC)cc1 (stereo partly specified) do in these assays?
ALDH1A1 block: inconclusive; HPGD block: -3%

Results for Cc1cc(C)c(NC(=S)N(CCN2CCCCC2)Cc2ccco2)c(C)c1 ?
ALDH1A1 block: 3%

Results for CC(C)=CCC/C(C)=C/COc1c2occc2cc2ccc(=O)oc12 ?
ALDH1A1 block: 8.9µM*; IMPase inh: 2; HPGD block: inconclusive
